Experiment [1] in a line: BSK_4H_Eotaxin3: BioMAP Diversity Plus: 4H Assay for Eotaxin 3 Biomarker Activity (AID 2283000).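 As to outcome: CCL26 protein level quantified by ELISA in parallel with SRB cytotoxicity check.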 Conditions: primary human endothelial cells (HUVEC); actives raise or lower the signal. The procedure, abridged: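 ELISA quantitation of CCL26 (Eotaxin-3) protein from chemically dosed human vascular endothelial cells at 24 h; increases and decreases both scored relative to DMSO-treated baseline.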

Read-out in experiment [2]: Intercellular Adhesion Molecule 1 (ICAM1), ICAM1 (gene 3383)
In words: BSK_3C_ICAM1: BioMAP Diversity Plus: 3C Assay for Intercellular Adhesion Molecule 1 (ICAM1) Biomarker Activity (AID 2283003). The settings on record: primary human endothelial cells (HUVEC); actives raise or lower the signal. In outline: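 Chemicals are dosed onto primary human umbilical vein endothelium (3C system). After 24 h, ICAM-1 is measured by ELISA, and responses are fitted bidirectionally relative to DMSO.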

Read-out in experiment [3]: Interleukin-1 alpha (IL1a), IL1A (gene 3552)
In words: BSK_BE3C_IL1a: BioMAP Diversity Plus: BE3C Assay for Interleukin-1 alpha (IL1a) Biomarker Activity (AID 2283016). Conditions: primary human bronchial epithelial cells; actives raise or lower the signal. The procedure, abridged: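 Signal from IL-1a ELISA, taken 24 h after chemical dosing of human bronchial epithelial cells, is compared with DMSO as baseline using bidirectional curve fitting.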

Read-out in experiment [4]: Monocyte Chemoattractant Protein-1 (MCP1), CCL2 (gene 6347)
Briefly: BSK_3C_MCP1: BioMAP Diversity Plus: 3C Assay for Monocyte Chemoattractant Protein-1 (MCP1) Biomarker Activity (AID 2283017). Conditions: primary human endothelial cells (HUVEC); actives raise or lower the signal. In outline:
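Using human vascular primary endothelium, researchers measured MCP-1 by ELISA 24 h after treatment, with DMSO serving as negative control for bidirectional fitting.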

Read-out in experiment [5]: Interleukin-8 (IL8), CXCL8 (gene 3576)
In words: BSK_3C_IL8: BioMAP Diversity Plus: 3C Assay for Interleukin-8 (IL8) Biomarker Activity (AID 2283020). Conditions: primary human endothelial cells (HUVEC); actives raise or lower the signal. In outline: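 Endothelial primary cells of human umbilical vein origin are dosed with chemical; after 24 h the IL-8 biomarker is measured by ELISA, and concentration–response is fitted in both directions versus DMSO.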

Experiment [6] can be described thus: BSK_3C_SRB: Viability Assessment in the BioMAP Diversity Plus: 3C Assay (AID 2283023).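 Also: cells read 24 h after compound dosing; fitted both ways against DMSO so a hit may be signal rise or drop.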 The settings on record: primary human endothelial cells (HUVEC). In outline: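 Overt cytotoxicity is gauged in parallel confluent HUVEC cultures by SRB total-protein staining at the time of biomarker measurement, 24 h after dosing. Gain or loss of signal is fitted versus DMSO.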

Read-out in experiment [7]: Pselectin, SELP (gene 6403)
Briefly: BSK_4H_Pselectin: BioMAP Diversity Plus: 4H Assay for Pselectin Biomarker Activity (AID 2283026). Conditions: primary human endothelial cells (HUVEC); actives raise or lower the signal. In outline:
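Endothelial primary cells (human umbilical vein) are dosed, incubated 24 h, and assayed for surface P-selectin by ELISA; responses in either direction are fitted relative to the DMSO negative control.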

A short description of experiment [8]: BSK_4H_SRB: Viability Assessment in the BioMAP Diversity Plus: 4H Assay (AID 2283027).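 Also: cells exposed to compound for 24 h before staining.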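 As to AC50: curves fitted both ways versus DMSO so AC50 may be loss or gain.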 The settings on record: primary human endothelial cells (HUVEC). The procedure, abridged:
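HUVEC, 24 h post-dose; 10% TCA fix, 0.1% SRB stain, A560 nm. Total protein = overt cytotoxicity, parallel to biomarker read. Bidirectional fit vs DMSO baseline.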

Read-out in experiment [9]: Human Leukocyte Antigen - DR isotype (HLADR), HLA-DRA (gene 3122)
In words: BSK_BE3C_HLADR: BioMAP Diversity Plus: BE3C Assay for Human Leukocyte Antigen - DR isotype (HLADR) Biomarker Activity (AID 2283032). Conditions: primary human bronchial epithelial cells; actives raise or lower the signal. In outline:
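Chemicals are dosed onto BE3C bronchial epithelial cultures of human origin and left 24 h. HLA-DR is then measured by ELISA, and the endpoint is fitted in both directions using DMSO as the activity baseline.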

Read-out in experiment [10]: Monokine induced gamma interferon (MIG), CXCL9 (gene 4283)
Briefly: BSK_BE3C_MIG: BioMAP Diversity Plus: BE3C Assay for Monokine induced gamma interferon (MIG) Biomarker Activity (AID 2283035).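 Also: MIG protein measured by ELISA in BE3C cultures after 24 h of dosing.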 The settings on record: primary human bronchial epithelial cells; actives raise or lower the signal. In outline:
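Dose cells (human primary bronchial epithelial), incubate 24 h, quantify MIG by ELISA, then fit concentration–response in both directions relative to DMSO control.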

Read-out in experiment [11]: Transforming growth factor beta 1 (TGFb1), TGFB1 (gene 7040)
In words: BSK_BE3C_TGFb1: BioMAP Diversity Plus: BE3C Assay for Transforming growth factor beta 1 (TGFb1) Biomarker Activity (AID 2283036;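 also: TGF-b1 protein level measured by ELISA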). The settings on record: primary human bronchial epithelial cells; actives raise or lower the signal. In outline:
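Bronchial epithelial primary cells are treated with test chemical, then TGF-b1 is quantified by ELISA after 24 hours. Values derive from bidirectional fitting against DMSO, with cytotoxicity checked by SRB staining in parallel cultures.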

Read-out in experiment [12]: urokinase plasminogen activator (uPA), PLAU (gene 5328)
Briefly: BSK_BE3C_uPA: BioMAP Diversity Plus: BE3C Assay for urokinase plasminogen activator (uPA) Biomarker Activity (AID 2283038).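 Also: uPA protein level quantified by ELISA in cell cultures; uPA read one day after compound addition.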 Conditions: primary human bronchial epithelial cells; actives raise or lower the signal. The procedure, abridged:
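Using confluent primary human lung bronchial epithelial cultures, we dosed chemicals, waited 24 h, then ran a uPA ELISA, fitting bidirectionally against DMSO.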

Read-out in experiment [13]: Macrophage colony-stimulating factor (MCSF), CSF1 (gene 1435)
In words: BSK_CASM3C_MCSF: BioMAP Diversity Plus: CASM3C Assay for Macrophage colony-stimulating factor (MCSF) Biomarker Activity (AID 2283044).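 Also: M-CSF protein amount quantified by ELISA after 24 h exposure.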 The settings on record: primary human coronary artery smooth muscle cells; actives raise or lower the signal.

Read-out in experiment [14]: Low-density lipoprotein receptor (LDLR), LDLR (gene 3949)
In words: BSK_CASM3C_LDLR: BioMAP Diversity Plus: CASM3C Assay for Low-density lipoprotein receptor (LDLR) Biomarker Activity (AID 2283045).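 Also: LDLR protein level on the cell surface quantified by ELISA.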 The settings on record: primary human coronary artery smooth muscle cells; actives raise or lower the signal.

Read-out in experiment [15]: serum amyloid A (SAA), SAA1 (gene 6288)
Briefly: BSK_CASM3C_SAA: BioMAP Diversity Plus: CASM3C Assay for serum amyloid A (SAA) Biomarker Activity (AID 2283049).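 Also: SAA protein level quantified by ELISA.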 Conditions: primary human coronary artery smooth muscle cells; actives raise or lower the signal.

The nature of experiment [16]: BSK_CASM3C_SRB: Viability Assessment in the BioMAP Diversity Plus: CASM3C Assay (AID 2283050).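 Also: cells exposed to compound for 24 h.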 The settings on record: primary human coronary artery smooth muscle cells.
Read-out in experiment [17]: Vascular cell adhesion molecule 1 (VCAM1), VCAM1 (gene 7412)
In words: BSK_CASM3C_VCAM1: BioMAP Diversity Plus: CASM3C Assay for Vascular cell adhesion molecule 1 (VCAM1) Biomarker Activity (AID 2283055).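 Also: VCAM-1 protein level quantified by ELISA on the cells.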 Conditions: primary human coronary artery smooth muscle cells; actives raise or lower the signal.

Read-out in experiment [18]: Macrophage colony-stimulating factor (MCSF), CSF1 (gene 1435)
In words: BSK_hDFCGF_MCSF: BioMAP Diversity Plus: hDFCGF Assay for Macrophage colony-stimulating factor (MCSF) Biomarker Activity (AID 2283060). Conditions: primary human foreskin fibroblasts; actives raise or lower the signal. The procedure, abridged:
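fibroblasts (human foreskin, primary), 24 h post-dose; M-CSF by ELISA; bidirectional fit, DMSO = baseline.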

Read-out in experiment [19]: Interleukin-1 alpha (IL1a), IL1A (gene 3552)
In words: BSK_KF3CT_IL1a: BioMAP Diversity Plus: KF3CT Assay for Interleukin-1 alpha (IL1a) Biomarker Activity (AID 2283070). The settings on record: primary human keratinocytes with fibroblasts; actives raise or lower the signal. In outline:
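Primary skin co-culture (keratinocytes, foreskin fibroblasts), 24 h exposure; ELISA for IL-1a; bidirectional curve fit vs DMSO.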

Read-out in experiment [20]: TIMP metallopeptidase inhibitor 2 (TIMP2), TIMP2 (gene 7077)
In words: BSK_KF3CT_TIMP2: BioMAP Diversity Plus: KF3CT Assay for TIMP metallopeptidase inhibitor 2 (TIMP2) Biomarker Activity (AID 2283071). The settings on record: primary human keratinocytes with fibroblasts; actives raise or lower the signal. In outline:
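Chemicals were dosed onto human skin primary co-cultures of keratinocytes and foreskin fibroblasts, and TIMP-2 was measured by ELISA after 24 hours. Activity in either direction was fitted relative to DMSO.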

Consider six compounds from PubChem BioAssay (EPA / NIEHS).

The structures appear in SMILES notation. Calls of active or inactive are those of the source. The calls were made as follows: active = hit-call score of the fitted dose curve at least 0.9, where 1 is the maximum; inactive = score below 0.9.

For `CC(C)(C)C(=O)CCl`, the AC50 in experiment [1] is 20 µM (active); in [9], 20 µM (active); in experiment [13], 0.65 µM (active); in experiment [17], 11.7 µM (active). The outcome in [2], in [3], in [4], in experiment [5], in experiment [6] and in [7] was inactive. In addition, the outcome in [8], in [10], in [11], in [12], in experiment [14] and in experiment [15] was inactive. The outcome in experiment [16], in experiment [18], in experiment [19] and in experiment [20] was inactive.
Turning to `c1ccc(Nc2ccc3ccccc3c2)cc1`, the outcome in [1], in experiment [7], in experiment [10], in [11], in [12] and in [14] was inactive. Besides, the outcome in [15], in experiment [16] and in [17] was inactive. Moreover, the AC50 in [2] is 30.6 µM (active); in [3], 20 µM (active); in [4], 26 µM (active); in [5], 31.9 µM (active); in experiment [6] it was 30.2 µM (active); in experiment [8], 32.5 µM (active). The AC50 in experiment [9] is 20 µM (active); in experiment [13], 20 µM (active); in [18], 34.4 µM (active); in experiment [19], 24.2 µM (active); in experiment [20], 15.8 µM (active).
On to `O=S(=O)(c1ccccc1)c1ccccc1`, for which the outcome in experiment [1], in experiment [2], in experiment [3], in experiment [4], in experiment [5] and in experiment [6] was inactive. The outcome in experiment [7], in [8], in experiment [9], in experiment [10], in experiment [11] and in experiment [12] was inactive. For the same compound, the result in experiment [13], in experiment [14], in experiment [15], in experiment [16], in experiment [17] and in experiment [18] was inactive. Moreover, the result in experiment [19] and in [20] was inactive.
For `COC(C)(C)CCC[C@H](C)C/C=C/C(C)=C/C(=O)OC(C)C`, the concentration at half-maximal activity (AC50) was 29.4 µM (active) in experiment [1]; 30.4 µM (active) in [2]; 7.52 µM (active) in experiment [3]; 36.9 µM (active) in experiment [4]; 31.1 µM (active) in experiment [6]; 25.6 µM (active) in [7]. Also, the AC50 in [8] was 32.4 µM (active); in [9] it was 18.5 µM (active); in experiment [13] it was 13.7 µM (active); in experiment [14] it was 10.2 µM (active); in experiment [17] it was 20 µM (active); in experiment [18], 22.7 µM (active). The AC50 was 24.1 µM (active) in experiment [19] and 9.64 µM (active) in [20]. Moreover, the outcome in [5], in experiment [10], in experiment [11], in experiment [12], in experiment [15] and in experiment [16] was inactive.
Take `Nc1ccc(-c2ccc(N)c(N)c2)cc1N`: the outcome in [1], in [2], in experiment [3], in [4], in experiment [5] and in experiment [6] was inactive. The result in experiment [8], in experiment [9], in [10], in experiment [11], in experiment [12] and in [14] was inactive. Moreover, the outcome in [15] and in [16] was inactive. The AC50 was 24.9 µM (active) in experiment [7]; 8.36 µM (active) in [13]; 10 µM (active) in experiment [17]; 16.1 µM (active) in experiment [18]; 15.8 µM (active) in experiment [19]; 20 µM (active) in experiment [20].
Consider `CC(C)CCCCCCCOP(=O)(Oc1ccccc1)Oc1ccccc1`, for which the AC50 in experiment [1] was 20 µM (active); in experiment [2], 20 µM (active); in experiment [3] it was 5.34 µM (active); in [4], 10.7 µM (active); in [5] it was 20 µM (active); in experiment [6], 9.85 µM (active). In addition, the AC50 in [7] is 15.1 µM (active); in [8] it was 20 µM (active); in experiment [9] it was 13.9 µM (active); in experiment [13], 0.173 µM (active); in experiment [14] it was 6.45 µM (active); in [16], 20 µM (active). Also, the AC50 was 8.47 µM (active) in [18], 11.3 µM (active) in [19] and 16.1 µM (active) in experiment [20]. Further, the outcome in experiment [10], in experiment [11], in [12], in experiment [15] and in experiment [17] was inactive.
